USP30 block: inhibitors of human USP30 deubiquitinase | purified USP30, Ub-rhodamine cleavage fluorescence | inhibition, % at 25 µM | hit rate 5.3% among 47,000
USP17 block: blocks human USP17 ubiquitin-rhodamine cleavage. AID 1645855. purified USP17, Ub-rhodamine cleavage fluorescence, 3 h. hit rate 6.5% among 47,000. inhibition, % at 50 µM. A8MUK1
USP28 block: inhibitors of human USP28 deubiquitinase; Q96RU2; hit rate 3% among 47,000; inhibition, % at 25 µM; AID 1645857; purified USP28, Ub-rhodamine cleavage fluorescence, 30 min
USP8 inh: blocks human USP8 ubiquitin-rhodamine cleavage. hit rate 4.2% among 47,000. AID 1645853. inhibition, % at 20 µM. P40818. purified USP8, Ub-rhodamine cleavage fluorescence, 30 min
Numbers stand for hits; . = inactive; / = no result shown. Only some compounds are listed: those with a hit (about 13% of all), similar ones and a draw of the others. Rule as the data show it: active = inhibition above about 30%; inactive = the rest.

SMILES	USP30 block	USP17 block	USP28 block	USP8 inh
COC(=O)c1ccccc1NC(=O)c1sccc1Oc1ccc(F)cc1[N+](=O)[O-]	.	.	.	.
CC(=O)Nc1ccc(C(=O)NCc2ccc(Cl)cc2)c(N2CCOCC2)c1	.	.	.	.
O=C(NCCc1ccccc1)c1cc2ccccc2c(=O)s1	/	73	/	.
O=C(NCc1ccccc1F)C1CCc2nc(N3CCCCC3)ncc2C1 (configuration not stated)	.	.	.	.
COc1ccc(CC(C#N)(C(=O)NC2CCCCC2)c2nc3ccccc3[nH]2)cc1 (configuration not stated)	.	.	.	70
Cc1ccc(Cl)cc1NC(=O)c1cccc(-n2cnnn2)c1	.	.	.	.
CC1CC(=O)c2cnc(NCC3CCCO3)nc2C1 (configuration not stated)	.	.	.	.
Cc1coc2cc3oc(=O)c(CCC(=O)Nc4ccc(Cn5cncn5)cc4)c(C)c3cc12	.	.	.	.
CSc1cccc(NC(=O)C2C3C=CC4(O3)C2C(=O)N(Cc2ccc(C)cc2)C4C(=O)NC2CCCCC2)c1 (configuration not stated)	.	49.7	.	.
COc1cccc(-c2cc(C(=O)N3CCN(C(=O)c4ccco4)CC3)[nH]n2)c1	.	.	.	.
COc1ccc(NC(=O)C(C)n2nc(-c3ccccc3)c3cc(Cl)ccc32)cc1 (configuration not stated)	.	.	.	.
O=C1NCc2ccccc2CC12CCN(Cc1cccc(O)c1)C2 (configuration not stated)	.	.	.	.
c1ccc2c(c1)c(NCc1ccc3c(c1)OCO3)nn1cnnc21	.	41	.	.
O=C1c2cccnc2C(Nc2ccccc2F)N1Cc1ccccc1 (configuration not stated)	.	.	.	.
COc1cccc(CN2C(=O)c3ccccc3S2(=O)=O)c1	.	.	.	.
Cc1cc(C)c(C)c(Oc2coc3cc(O)ccc3c2=O)c1	.	.	33.8	.
CC1Cc2cc(S(=O)(=O)NCCN3CCCCCC3)ccc2N1C(=O)C1CC1 (configuration not stated)	.	.	38.7	.
Cc1cc(=O)n2c3c(c4c(cc13)c(CO)cc(=O)n4C)OC2	.	85	.	40
O=C(NC(Cc1ccccc1)c1nc2ccccc2[nH]1)c1ccc2ccccc2n1 (configuration not stated)	.	/	.	.
CC(C)c1ccc(NC(=O)c2c(-c3ccccc3)nnc3ccccc23)cc1	.	.	.	.
COc1ccc(COC(=O)C2=C(C)NC(=O)CC2c2cccc([N+](=O)[O-])c2)cc1 (configuration not stated)	.	.	86	.
O=C1C(C2CCN(c3cccnc3)CC2)CC=CCN1Cc1ccc(F)cc1 (configuration not stated)	/	.	/	.
COc1ccc(S(=O)(=O)N2CCN(Cc3nc4cc(Cl)ccc4c(=O)[nH]3)CC2)cc1	.	.	.	.
CCCNC(=O)CN1CCC2(CC1)Nc1cc(Cl)ccc1C1=NCCN12	.	.	.	.
CCOc1ccc(-n2nnnc2-c2ccccn2)cc1	30.6	.	.	.
SMILES	USP30 block	USP17 block	USP28 block	USP8 inh
COC(=O)c1ccc(C2c3[nH]c4ccccc4c3C[C@@H]3C(=O)N(c4ccc5c(c4)OCCO5)C(=O)N23)cc1 (some centres not stated)	.	.	.	.
COc1ccc(C(=O)C(C)OC(=O)c2cccc(S(=O)(=O)Nc3cc([N+](=O)[O-])ccc3OC)c2)c(OC)c1 (configuration not stated)	31	.	.	.
CCOc1ccc(CC(=O)N2CCC3(CC2)NCCc2[nH]cnc23)cc1	.	.	.	.
O=C(NCc1ccco1)c1ccc2ccnc(N3CCN(c4ccccc4)CC3)c2c1	.	.	.	.
O=C(Nc1nc2c(ccc3ccccc32)s1)C1CCCC1	34.3	.	.	.
Cc1nc(-c2ccccc2)sc1C(=O)NCc1ccc2c(c1)OCO2	.	.	.	.
COc1ccc(CNC(=O)Cn2c(=O)cc(-c3ccccc3)c3c(C)nn(-c4ccccc4)c32)cc1	31	.	.	.
Cn1cnnc1Sc1ncnc(N)c1[N+](=O)[O-]	33.5	.	.	.
Cc1cccc(-c2nn(-c3ccccc3)c3c2c(C)cc(=O)n3CC(=O)N2CCOCC2)c1	.	.	.	.
O=C(COc1ccc2c(-c3ccccc3)cc(=O)oc2c1)Nc1cccnc1	68	.	.	.
Cc1ccc(S(=O)(=O)c2cnc3ccc(F)cc3c2N2CCCC2)cc1	36.8	.	.	.
CNC(=O)c1c(Br)cnn1-c1ccc(C)cc1	/	39	/	.
Cc1cc(-c2cnc(N(C)C)nc2-c2ccc(CNC(=O)C3CC3)cc2)on1	.	.	.	.
Cc1nc(Nc2ccc(Cl)cn2)sc1C(=O)NC1CCCC1	.	.	.	31
CC(=O)N1c2ccc(S(=O)(=O)N3CCC(C(=O)NCc4cccs4)CC3)cc2CC1C (configuration not stated)	.	.	.	.
O=C(NCCCO)c1ccc2nc(-n3cccc3)sc2c1	.	.	.	.
CC1CCC(NS(=O)(=O)c2ccc3c(c2)OCC(=O)N3)CC1 (configuration not stated)	.	.	.	.
Cc1c(C(=O)NCc2ccccc2Br)cc(-c2ccccc2)n1C	32	.	.	.
Cc1cccc(CN2C(=O)c3nc4ccccc4n3CC2(C)C(=O)NCc2ccccc2)c1 (configuration not stated)	.	.	.	.
COc1ccc(-c2cc3nc([C@@H](C)NC(=O)c4ccc5c(c4)OCO5)nn3cn2)cc1	85.2	.	63.7	32.0
COc1ccc(Cc2nc(-c3ccc4nncn4c3)no2)c(Cl)c1	.	.	41	.
Cc1cc(C)n2cc(-c3sccc3Cl)c(C(=O)N(C)C)c2n1	.	.	.	.
CCC(C)[C@H](NC(=O)[C@H](C(C)C)N1C(=O)N2CCc3c([nH]c4ccccc34)[C@@]2(C)C1=O)C(=O)NC1CCCC1 (some centres not stated)	31.7	.	.	.
O=C(NCc1cccc2ccccc12)NCc1cnn2ccccc12	.	.	.	.
Nc1c(-c2ccncc2)nsc1C(=O)N1CCN(c2ccccc2F)CC1	.	.	.	.
SMILES	USP30 block	USP17 block	USP28 block	USP8 inh
Cn1cc(-c2nc(-c3ccccn3)no2)c(=O)c2ccccc21	.	.	.	.
CN(Cc1ccccc1)C(=O)Cn1c(=O)[nH]c2c(-c3ccccc3)c[nH]c2c1=O	.	.	.	46
Cc1noc(C)c1S(=O)(=O)Nc1ccc(C(=O)Nc2ccc3c(c2)OCCO3)cc1	.	.	84.5	.
Cc1cc(C)nc(N2CCC(N(CC3CC3)C(=O)c3cccc(C#N)c3)CC2)n1	.	.	.	.
Cc1ccc2c(c1)c(=O)c(C(=O)c1ccc(F)cc1)cn2CC(=O)Nc1ccc2c(c1)OCCO2	.	70	.	.
CCCNC(=O)c1cc(OCc2ccc(C)cc2)nc2ccccc12	.	.	.	.
CSc1cccc(NC(=O)CCc2nc3cccnc3n2Cc2ccccc2)c1	.	48	.	.
CCc1nc(-c2cccc(NC(=O)c3ccccc3F)c2)no1	.	.	36	.
COc1ccc(CN2CCC3(CC2)CN(C(C)=O)Cc2ccccc2O3)c(OC)c1	.	.	.	.
Cc1cc(=O)n(CC(=O)Nc2ccc3c(c2)OCCO3)c2c1c(C)nn2-c1ccccc1	.	.	.	.
Cc1ccc(S(=O)(=O)N2CCC3(CC2)OC(=O)Nc2ccccc23)cc1	.	.	.	35
CC1=C(C(=O)OCc2ccc3c(c2)OCO3)C(c2ccccc2C)CC(=O)N1 (configuration not stated)	.	.	.	.

High-throughput results: PubChem BioAssay, Buhrlage Lab, Dana-Farber Cancer Institute and Novartis Institutes for BioMedical Research (Cambridge, Mass)
